Assay outcomes deposited in PubChem BioAssay by National Center for Advancing Translational Sciences (NCATS).
Compounds with a hit are over-represented: about 19% of the library has one in this group of screens.
TDP1 cell noCPT = qHTS for Inhibitors of human tyrosyl-DNA phosphodiesterase 1 (TDP1): qHTS in cells in absence of CPT; DT40 Tdp1-/- hTDP1 cells, no CPT, ATP luminescence, 48 h; Potency, µM (doses to about 46.2 µM), hits mostly inhibitors; 15% of 420,000 active; further: nearly all actives have a fitted effect of over 55% in size
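DT40 Tdp1-/-;hTDP1 cells, no CPT (DMSO vehicle only), 400 cells/well; compounds pin-transferred; ≥48 hr, 37 °C; CellTiter-Glo 30 min RT dark, luminescence read.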
IL1B secr inh = qHTS for Inhibitors of Inflammasome Signaling: IL-1-beta AlphaLISA Primary Screen. THP-1 LPS/ATP IL-1B secretion, AlphaLISA, 16 h; active compounds read low. activity change, % at 57.5 µM. 4.7% of 360,000 active. AID 743279, 2014; in the data active means activity change below about -50%; inconclusive means mostly about -30% to -49%
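THP-1 cells pretreated 1 hr with compounds (up to 57.5 uM final), then stimulated with LPS (250 ng/mL final) plus ATP (1.25 mM final); secreted IL-1B measured by AlphaLISA after 16 hr, decreased signal indicating inhibition.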
HT1080 IDH1KD tx = qHTS for induction of synthetic lethality in tumor cells producing 2HG: qHTS for the HT-1080-IDH1KD cell line; Potency, µM (highest dose often 46.1 µM), most hits filed as cytotoxic; 2% of 360,000 active; HT-1080 IDH1 knockdown viability, ATP luminescence, 48 h; AID 686971, 2013
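% activity derives from luminescence (CellTiter-Glo), normalised to DMSO and no-cell wells. HT-1080-IDH1KD cells, 750/well, had 48 h compound exposure at 37 °C.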
ELG1 repair inh = qHTS screen for small molecules that inhibit ELG1-dependent DNA repair in human embryonic kidney (HEK293T) cells expressing luciferase-tagged ELG1. HEK293T ELG1-luciferase reporter, luminescence, 16 h; DNA damage induced by 5-fluorouridine. Potency, µM (series often up to 46.1 µM), usual class: inhibitors. 2.3% of 330,000 active; further: nearly all actives have a fitted effect of over 55% in size
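Quantitative HTS, concentration-response format. 2,000 cells/well co-treated with 5-fluorouridine and compound, 16 hr in 5% CO2 at 37 °C; ONE-Glo luminescence read after 30 min.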
HT1080-NT tox = qHTS for induction of synthetic lethality in tumor cells producing 2HG: qHTS for the HT-1080-NT fibrosarcoma cell line; HT-1080-NT fibrosarcoma viability, CellTiter-Glo ATP luminescence, 48 h; AID 686970, 2013; 1.6% of 360,000 active; Potency, µM (titrated, usually from 46.1 µM), usual class: cytotoxic;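 further: NT is the 2HG producing partner of a matched IDH1 knockdown line; nearly all actives have a fitted effect of over 55% in size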
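Fibrosarcoma NT cells, 750 per well in 5% FBS RPMI, were exposed to compound for 48 hours. Viability: CellTiter-Glo luminescence.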
TDP1 cell CPT = qHTS for Inhibitors of human tyrosyl-DNA phosphodiesterase 1 (TDP1): qHTS in cells in presence of CPT; chicken DT40 Tdp1-/-;hTDP1 cells + 20 nM CPT, ATP luminescence, 48 h; Potency, µM (highest dose often 46.2 µM), hits mostly inhibitors; 12% of 420,000 active; AID 686979, 2013; further: nearly all actives have a fitted effect of over 55% in size
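Chicken DT40 Tdp1-/- cells stably complemented with human TDP1 were seeded at 400 cells/well in medium containing 20 nM camptothecin, exposed to pin-transferred compounds, and grown at 37 °C for at least 48 hr. Viability was read as ATP luminescence.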
A number is an active result; i = inactive; ? = inconclusive; nt = not tested or not shown; [ ] = remark or other dose. Unless noted, the call rests on the fitted dose curve; in most records, active means well fitted curve in the direction sought with a large enough effect; inconclusive means small, poorly fitted or top-dose-only effect, or another doubt; inactive means no such curve, though single readings can be large; an effect the other way counts as inactive or inconclusive.

SMILES | TDP1 cell noCPT | IL1B secr inh | HT1080 IDH1KD tx | ELG1 repair inh | HT1080-NT tox | TDP1 cell CPT
Cc1ccc(-c2csc3nc[nH]c(=S)c23)cc1 | 5.17µM | i | ? | ? | ? | 3.26µM
COc1ccccc1CC(=O)N1CCN(c2ccccc2F)CC1 | ? | i | i | i | i | i
CC(=O)Nc1ccc(S(=O)(=O)N2CCN(c3cc(C)ccc3C)CC2)cc1 | ? | i | i | i | i | 16µM
CCC1CCc2nc3sc(C(=O)Nc4ccc(C)cc4C)c(N)c3cc2C1 (centres undefined) | 23.1µM | nt | nt | nt | nt | ?
O=C(NC1CC1)c1sc2cc(Cl)ccc2c1Cl | 11.6µM | i | i | ? | i | ?
CC(C)CN(C(=O)CSc1nnc(-c2ccco2)o1)c1c(N)n(Cc2ccccc2)c(=O)[nH]c1=O | i | i | i | i | i | i
Cc1c(C(=O)N(C)C2CCOC2)cnn1-c1ncc2c(n1)-c1ccccc1CCC2 (centres undefined) | i | nt | nt | nt | nt | i[9.04 µM]
N=C(N)Cc1ccccc1Sc1ccccc1 | 8.2µM | ? | i | i | i | 9.2µM
COc1ccccc1NC(=O)c1sc2nc(-c3ccco3)ccc2c1N | ? | i | i | ? | i | i
Cc1ccc(Sc2ccc(S(=O)(=O)Nc3ccc(CC(=O)O)cc3)cc2)cc1C | i | i | i | i | i | i
COc1ccc(CNS(=O)(=O)c2ccc(-n3cccn3)cc2)cc1 | ? | i | i | i | i | ?
O=C(O)c1ccc2nc(-c3cc4cc(Cl)ccc4oc3=O)[nH]c2c1 | i | nt | nt | nt | nt | ?
NC(=O)c1ccsc1NC(=O)COC(=O)c1ccc(Cl)cc1 | ? | i | i | i | i | i
CC(O)CNc1nc(N)[nH]c(=O)c1N=Nc1ccccc1 (centres undefined) | i | i | i | nt | i | i
Nc1nnc(-c2ccc([N+](=O)[O-])o2)s1 | 9.2µM | i | i | nt | 23µM | 18µM
COc1cccc(NCc2nnc3n2CCCCC3)c1 | i | nt | nt | nt | nt | i
Cc1ccc(S(=O)(=O)N2[C@@H](c3ccc(Br)cc3)C(C(=O)O)=CC[C@H]2c2ccc(Cl)c(Cl)c2)cc1 | i | i | i | i | i | i
Cc1nn(CC(=O)NCC(C)c2ccccc2)c(=O)c2cc3ccccc3n12 (centres undefined) | i | nt | nt | nt | nt | i
Cn1c(=O)c2c(nc(CN3CCc4ccccc4C3)n2Cc2ccc(F)cc2)n(C)c1=O | 18µM | i | i | nt | i | 21µM
O=C(NC1(Cc2ccccc2)CCN(CCCc2ccccc2)C1=O)c1ccccc1 (centres undefined) | 1.2µM | i | i | ? | i | 0.65µM
O=C(c1ccccc1)C(c1ccccc1)[n+]1csc2ccccc21 (centres undefined) | 11.2µM | nt | nt | nt | nt | ?
COc1ccc(C(=O)Cn2c(=N)n(C)c3ccccc32)cc1 | 21µM | -56 | ? | ? | ? | ?
CCc1ccc(NC(=O)CCCOc2cc(=O)n(C)c3ccccc23)cc1 | ? | i | i | nt | i | ?
CC(C)=CCC/C(C)=C/CNC(=O)CC1C[C@H](C(=O)N(C(C)C)C(C)C)[C@@]2(C)c3[nH]c4ccccc4c3CCN2C1=O (some centres undefined) | 23µM | i | i | ? | i | 16µM
CCc1nc2ccc(C(=O)NC3CCN(Cc4ccccc4)CC3)cn2c1N(C)Cc1cc2ccccc2s1 | 21µM | -66 | ? | nt | 16µM | 26µM
SMILES | TDP1 cell noCPT | IL1B secr inh | HT1080 IDH1KD tx | ELG1 repair inh | HT1080-NT tox | TDP1 cell CPT
Cc1nn(C)c(Oc2ccccc2)c1CCNC(=O)C(C)(C)C | i | i | i | i | i | i
O=C(NCC1(N2CCCCC2)CCCC1)c1cnn(-c2nccc(-c3cccs3)n2)c1C1CC1 | i | nt | nt | nt | nt | i[9.04 µM]
CC(C)C(C(=O)Nc1ccncc1)c1ccc(Cl)cc1 (centres undefined) | 16.4µM | i | ? | ? | i | ?
Brc1cccc[n+]1Cc1ccc(C[n+]2ccccc2Br)cc1 | i | nt | nt | nt | nt | i
COc1ccc(C)cc1NC(=O)c1cc(S(=O)(=O)N2CCCCC2)ccc1N1CCOCC1 | ? | ? | i | 15µM | i | ?
N/C(=N\c1nc2c(c(=O)[nH]1)CCC2)Nc1cccc(Cl)c1 | 26µM | i | ? | ? | ? | 21µM
Cc1c(C(=O)N2CCN(CC(=O)Nc3ccccc3Cl)CC2)oc2ccc(Br)cc12 | i | i | i | i | i | ?
Cc1cccc(CN2CCc3nnc(C(C)NC(=O)C4CCOCC4)n3CC2)c1 (centres undefined) | i | nt | nt | nt | nt | i
CC1=Nc2cc(C(=O)NC3CCCCC3)ccc2Sc2ccc(Cl)cc21 | 1µM | nt | nt | nt | nt | 0.82µM
c1cc2c3c(cccc3c1)NC1(CCCCCC1)N2 | 12µM | i | i | i | i | ?
CCOC(=O)c1nc(Nc2ccc(Nc3ccccc3)cc2)c2ccccc2n1 | 7.31µM | -64.8 | ? | 7.3µM | i | 13µM
COc1ccccc1NC(=O)C1=C(C)Nc2nc(SCc3ccccc3)nn2C1c1cccc(O)c1 (centres undefined) | 23µM | nt | nt | nt | nt | ?
CC(Cn1cncn1)C(=O)N1CCN(S(=O)(=O)c2ccccc2)CC1 (centres undefined) | i | i | i | i | i | i
COc1cccc(Oc2ccc(C(F)(F)F)cc2N)c1 | i | -70 | i | ? | i | i
Cn1nc(-c2ccccc2)cc1NC(=O)Nc1ccc(C(C)(C)C)cc1 | ? | -54.4 | i | i | i | ?
Cc1oc2c(c1C(=O)Nc1ccccc1Br)C1=NCCN1C=N2 | 21µM | nt | nt | nt | nt | 18µM
CCN(CC)CCCOC(=O)c1ccc(OC)cc1O | i | i | i | i | i | i
CCOc1ccc(-n2c(-c3ccco3)nc3c(cnn3-c3ccc(C)cc3)c2=O)cc1 | ? | i | i | i | i | ?
Cc1nn(C)c(C)c1S(=O)(=O)NC1CCCC1 | i | i | i | i | i | i
CC1CN(CC(=O)N2CCN(Cc3nccn3C)CC2)Cc2cc(Cl)ccc2O1 (centres undefined) | i | nt | nt | nt | nt | i[9.04 µM]
